Compound activity as filed in PubChem BioAssay.
KCNQ2 enhance: KCNQ2 (rat) channel potentiation; B-score at 10 µM; 310,000 compounds, 0.54% hits; O88943; CHO-K1 KCNQ2, FluxOR thallium flux fluorescence; stronger effect = higher value;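 active = fluorescence ratio B-score at least 3 SD of library B-scores, with initial fluorescence B-score within 3 of them, cut at about 5.3 in these data; same plate scores as AID 2156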;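 note: B-score of peak minus minimum over baseline fluorescence ratio after K+ and Tl+ stimulus; positive B-score means potentiation of KCNQ2 with more thallium influx and brighter signal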
KCNQ2 block: KCNQ2 (rat) channel inhibition. O88943. CHO-K1 KCNQ2, FluxOR thallium flux, 20 min; stronger effect = lower value. B-score at 10 µM. 310,000 compounds, 1.1% hits. AID 2156;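 active = fluorescence ratio B-score at most minus 3 library SDs, with starting brightness B-score within 2 library SDs, cut at about -5.5 in these data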
Kir21 confirm: confirmation of mouse Kir2.1 potassium channel inhibitors; shares compounds with KCNQ2 enhance; Kir2.1-expressing cells, FluxOR thallium flux fluorescence; stronger effect = lower value; Tl flux remaining, % of negative control (stronger effect = lower value), % at 10 µM; 2,300 compounds, 41% hits; AID 2032;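 active = Primary-screen hit whose thallium flux fell at least 3 control SD below untreated wells in both duplicates, with normal baseline fluorescence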;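 note: 0% = blank wells without stimulus and 100% = stimulated no-compound controls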
HEK293 Tl flux: counter-screen for Kir2.1 inhibitors: effect in parental HEK293 cells | shares compounds with KCNQ2 enhance | 2,300 compounds, 19% hits | AID 2105 | FluxOR signal as % of negative control (100 = no effect), % at 10 µM | FluxOR thallium flux fluorescence; 0% = unstimulated blank wells;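 active = dye signal at least 3 control SD above or below untreated wells in both duplicates, raw fluorescence within 3, either direction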;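 note: percent is based on the flux ratio of peak minus minimum fluorescence over baseline F0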
CHO-K1 ctr: alters thallium flux in parental CHO-K1 cells, KCNQ2 counter-screen; 1,200 compounds, 43% hits; shares compounds with KCNQ2 enhance; FluxOR thallium flux fluorescence; zero = vehicle mean+3SD, 100% = vehicle-minus-blank window; activity increase over 3SD of controls, % at 10 µM;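 active = signal rise of at least 3 SD above the untreated control mean, in both duplicate wells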;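 note: counter screen of KCNQ2 potentiator hits so any rise reflects channel-independent effects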
KCNQ1 pot spec: human KCNQ1 counter-target activity of KCNQ2 potentiators; 1,200 compounds, 28% hits; shares compounds with KCNQ2 enhance; activation over 3SD threshold, % at 10 µM; CHO KCNQ1 stable, FluxOR thallium flux fluorescence; beyond 3SD, as % of vehicle-control signal;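 active = fluorescence ratio rise of at least 3 SD of vehicle wells above their mean, in both replicate wells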;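 note: 0% = vehicle mean plus 3 SD and 100% = vehicle minus unstimulated blank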
KCNQ2 pot confirm: rat KCNQ2 channel potentiator confirmation; shares compounds with KCNQ2 enhance; potentiation, less the hit threshold, % at 10 µM; 1,200 compounds, 68% hits; CHO-KCNQ2 cells, FluxOR thallium flux fluorescence;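 active = fluorescence ratio rising 3 SD or more over the vehicle control mean in both replicates, plus primary screen hit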;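 note: peak minus minimum thallium fluorescence divided by baseline after K/Tl stimulus; 0% = vehicle mean plus 3 SD and 100% = vehicle minus unstimulated blank difference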
Kir21 spec: mouse Kir2.1 off-target activity of KCNQ2 potentiators | shares compounds with KCNQ2 enhance | activity over 3SD threshold, % at 10 µM | 1,200 compounds, 2% hits | HEK293 Kir2.1, FluxOR thallium flux fluorescence;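 active = fluorescence ratio rise of at least 3 SD above the vehicle-control mean, seen in both replicates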;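 note: 0% = vehicle mean plus 3 SD and 100% = vehicle minus no-stimulus blank window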
KCNQ2 W236L MoA: potentiates the retigabine-insensitive rat KCNQ2 W236L mutant channel; shares compounds with KCNQ2 enhance; CHO KCNQ2-W236L, automated patch clamp current; current increase over 3SD of negative controls (%), stronger effect = higher value, % at 25 µM; 940 compounds, 10% hits; AID 2558;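 active = current increase at least 3 SD of the untreated controls above them in both duplicate recordings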
Target sequence (O88943 whole entry W236L, looked up): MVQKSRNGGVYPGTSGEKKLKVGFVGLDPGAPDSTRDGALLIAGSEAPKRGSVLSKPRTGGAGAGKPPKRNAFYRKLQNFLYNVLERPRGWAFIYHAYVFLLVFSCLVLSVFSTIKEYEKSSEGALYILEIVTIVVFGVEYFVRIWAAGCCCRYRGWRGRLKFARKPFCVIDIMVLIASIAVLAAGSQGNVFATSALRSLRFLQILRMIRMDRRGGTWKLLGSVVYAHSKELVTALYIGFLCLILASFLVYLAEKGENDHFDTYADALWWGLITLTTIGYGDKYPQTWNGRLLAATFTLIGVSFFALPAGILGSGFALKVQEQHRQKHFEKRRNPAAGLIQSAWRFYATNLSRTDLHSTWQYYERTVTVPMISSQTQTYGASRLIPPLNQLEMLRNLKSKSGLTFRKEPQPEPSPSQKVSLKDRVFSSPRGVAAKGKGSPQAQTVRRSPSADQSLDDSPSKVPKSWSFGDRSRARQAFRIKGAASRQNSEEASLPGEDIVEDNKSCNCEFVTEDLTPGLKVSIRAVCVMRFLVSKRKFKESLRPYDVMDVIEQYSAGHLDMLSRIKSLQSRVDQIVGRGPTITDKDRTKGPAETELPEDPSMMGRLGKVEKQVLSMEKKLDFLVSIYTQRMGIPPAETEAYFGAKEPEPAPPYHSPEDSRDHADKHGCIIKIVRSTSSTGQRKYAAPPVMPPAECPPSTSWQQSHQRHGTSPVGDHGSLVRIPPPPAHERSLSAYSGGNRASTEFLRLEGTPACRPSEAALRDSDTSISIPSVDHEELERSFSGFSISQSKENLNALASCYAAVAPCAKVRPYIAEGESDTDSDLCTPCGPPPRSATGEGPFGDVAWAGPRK
The depositor's hits bear a star; i = inactive; . = no result given; ! = a repeat was not active. Only some compounds are listed: those with a hit (about 1.6% of all), similar ones and a draw of the others.

SMILES | KCNQ2 enhance | KCNQ2 block | Kir21 confirm | HEK293 Tl flux | others
CC1Nc2ccccc2C(=O)N1NS(=O)(=O)c1ccccc1 (stereo not given) | 0.29 | i | . | .
COc1cc(OC)cc(C(=O)Nc2cccnc2)c1 | 1.1 | i | . | .
Cc1cc(C(=S)N2CCOCC2)c(C)n1-c1ccc(F)cc1 | . | i | . | .
C=CCN1CN(S(=O)(=O)c2cccc(Cl)c2)c2nc3ccccc3nc21 | . | i | . | .
Cc1cccc2c1cnn2C(=O)CCC(=O)NCC(C)c1ccccc1 (stereo not given) | . | i | . | .
CC(C)Cc1ccc(C(C)C(N)=NCCc2ccccc2)cc1 (stereo not given) | . | i | i | i
Cc1sc2nc(SCc3ccccc3)n(Cc3ccco3)c(=O)c2c1C | . | i | . | .
O=C(COC(=O)CCC(=O)c1cccs1)NCc1ccc(Cl)cc1 | 0.13 | i | . | .
CN(CC(=O)Nc1ccccc1Br)C(=O)CNC(=O)Cc1cccc2ccccc12 | 0.88 | i | . | .
N#CC(c1ccc(O)cc1)c1ncc(C(F)(F)F)cc1Cl (stereo not given) | 2.2 | i | 48%* | i
Cc1ccc(C(=O)NNc2cc(N3CCCC3)nc(N3CCCC3)n2)cc1 | 10* | i | i | i | CHO-K1 ctr=96*;KCNQ1 pot spec=-16;KCNQ2 pot confirm=39*;Kir21 spec=-38;KCNQ2 W236L MoA=i
CN(C)CC/C=C1/c2ccc(F)cc2Sc2ccc(Cl)cc21 | -5.8 | -5.8* | i | i
Cc1ccccc1OCC(=O)NNC(=O)C1CCN(c2ncnc3sc(C)c(C)c23)CC1 | . | i | . | .
COc1c(Cl)cc(Cl)cc1CNCc1ccccc1 | . | i | . | .
CCCCOCCCNc1ncnc2c1[nH]c1ccccc12 | . | i | 44%* | i
CNC[C@H](CC1CCCCC1)NC[C@H](Cc1ccccc1)NCCC12CC3CC(CC(C3)C1)C2 | 1.3 | i | i | i
O=C(COC(=O)c1ccc2c(=O)n3c(nc2c1)CCC3)NC1CCS(=O)(=O)C1 (stereo not given) | 0.56 | i | . | .
COc1ccccc1CC(=O)N(CCC1=CCCCC1)c1c(N)n(Cc2ccccc2)c(=O)[nH]c1=O | . | i | . | .
S=C(Sc1ccc(Cl)cc1)Sc1ccc(Cl)cc1 | . | i | . | .
O=C(CC(=O)c1cc(Cl)ccc1O)c1ccccc1 | 5.3* | i | i | 130%* | CHO-K1 ctr=-5;KCNQ1 pot spec=-16;KCNQ2 pot confirm=-3;Kir21 spec=-14;KCNQ2 W236L MoA=i
Cc1cc(SCC(=O)NCC2CCCO2)nc2ccccc12 (stereo not given) | . | i | . | .
Cc1ccc(C(=O)NC(C)c2ccc(C)c(C)c2)s1 (stereo not given) | 12* | i | i | i | CHO-K1 ctr=-3;KCNQ1 pot spec=30*;KCNQ2 pot confirm=27*;Kir21 spec=-46;KCNQ2 W236L MoA=i
Cc1ccc(S(N)(=O)=O)cc1NC(=O)C1CC2CCC1C2 (stereo not given) | . | i | . | .
CC1(C)Nc2ccc(O)cc2-c2c1ssc2=S | . | i | 40%* | i
O=C(COc1ccccc1CNCc1ccccc1)Nc1ccccc1 | . | i | 35%* | i
SMILES | KCNQ2 enhance | KCNQ2 block | Kir21 confirm | HEK293 Tl flux | others
S=c1nc(-c2ccccc2)[nH]c2ccc(Br)cc12 | 29* | i | i | i | CHO-K1 ctr=-74;KCNQ1 pot spec=21*;KCNQ2 pot confirm=66*;Kir21 spec=-18;KCNQ2 W236L MoA=i
CCN(c1ccccc1)S(=O)(=O)c1ccc(C(=O)Nc2ccncc2)cc1 | 8.2* | i | i | i | CHO-K1 ctr=79*;KCNQ1 pot spec=-20;KCNQ2 pot confirm=9.8*;Kir21 spec=-57;KCNQ2 W236L MoA=i
CCOc1ccc(S(=O)(=O)NCCC(=O)OCC(=O)N2CC(=O)Nc3ccccc32)cc1 | . | i | . | .
CCOc1ccc(OCCC(=O)OCC(=O)NC2CCCCC2)cc1 | 1.8 | i | . | .
COc1ccc(S(=O)(=O)NC(C)C(=O)NCc2ccccn2)cc1Cl (stereo not given) | 0.52 | i | . | .
O=C(CC1C(=O)N(c2ccccc2)C(=S)N1c1ccccc1)c1ccccc1 (stereo not given) | . | i | . | .
COc1ccc(-c2[nH]ncc2CNC(C)c2ccccc2Cl)cc1F (stereo not given) | 3 | i | 60%* | i
Cc1cc(CN(C)C(=O)c2ccc(OC3CCN(CCc4ccccc4)CC3)cc2)on1 | 0.78 | i | . | .
CC(=O)C1=C(O)C(=O)N(c2ccccn2)C1c1ccc(C)cc1 (stereo not given) | . | i | . | .
Nc1c(Cl)cc(-c2csc(N3CCCC3c3nc4cc(Cl)c(N5CCCCC5)cc4n3CCCO)n2)cc1Cl (stereo not given) | 20* | i | i | i | CHO-K1 ctr=-13;KCNQ1 pot spec=-50;KCNQ2 pot confirm=38*;Kir21 spec=-23;KCNQ2 W236L MoA=i
O=C(OCc1ccc(Cl)c(Cl)c1)c1ccccn1 | 0.22 | i | . | .
Oc1ccccc1Nc1nc(NCc2ccco2)c2ccccc2n1 | . | i | . | .
O=c1cc(Cl)[nH]c(=O)n1Cc1ccccc1 | 1.1 | i | . | .
CC(C)(C)C(=O)NC1CC2CCCC(C1)N2C(=O)Nc1ccccc1 (stereo not given) | 0.21 | i | . | .
CC(C)c1ccc(NC(=O)C2CC3CCC2C3)cc1 (stereo not given) | 26* | i | i | i | CHO-K1 ctr=30*;KCNQ1 pot spec=-12;KCNQ2 pot confirm=66*;Kir21 spec=-23;KCNQ2 W236L MoA=i
Cc1ccc(C)c(NC(=O)CSc2nc3nc(-c4cccs4)cc(C(F)(F)F)c3c(=O)[nH]2)c1 | 6.4* | i | i | i | CHO-K1 ctr=-8;KCNQ1 pot spec=34*;KCNQ2 pot confirm=-97;Kir21 spec=-35
NS(=O)(=O)c1ccc(CCNC(=O)CCc2nc3sc4c(c3c(=O)[nH]2)CCCC4)cc1 | 0.51 | i | . | .
Fc1ccc(N2CCN(Cc3c[nH]c4ccccc34)CC2)cc1 | 0.09 | i | 19%* | i
CC(C)(O)C#Cc1ccc(CN2CCCC(CNC(=O)c3ccco3)C2)cc1 (stereo not given) | 0.09 | i | . | .
CC(C)NS(=O)(=O)c1ccc(Oc2ncc(C(F)(F)F)cc2Cl)cc1 | . | i | . | .
CN1CCN(CC(=O)N2c3ccccc3C(C)(c3ccc(Cl)cc3)CC2(C)C)CC1 (stereo not given) | 0.07 | i | . | .
Cc1ccc(Nc2nc(N)nc(CN3CCN(c4ccccc4)CC3)n2)cc1Cl | . | i | . | .
CC(C)(C)c1csc(SCC(=O)Nc2ccc(Cl)cn2)n1 | 7* | i | i | i | CHO-K1 ctr=13*;KCNQ1 pot spec=10*;KCNQ2 pot confirm=5.0*;Kir21 spec=-46;KCNQ2 W236L MoA=i
COc1ccc(Nc2ccnc3ccccc23)cc1 | 2 | i | 14%* | i
COc1ccc(OC)c(S(=O)(=O)NCC(c2ccc3c(c2)OCO3)N2CCOCC2)c1 (stereo not given) | 0.08 | i | . | .
